# Data published in PubChem BioAssay AID1085 (Emory University Molecular Libraries Screening Center, 2008).
# The whole screen tested about 220,000 compounds, of which about 930 (0.42%) were called active. Rule as the data show it: active = inhibition above about 50%; inactive = the rest. The list comes from a sample in which actives are over-represented; it also holds similar structures and randomly drawn compounds.
# Molecular target: Glycoprotein 42 (Epstein-Barr virus (strain AG876)) (UniProt Q1HVG2)
# Test: EBV glycoprotein 42 binding blockers – biochemical, uHTS, fluorescence polarization, primary screen (AID 1085)
# Conditions: Fluorescence polarization binding assay, mP read-out; stronger effect = higher value; tested at 21.74 µM
# Glycoprotein 42 (Epstein-Barr virus (strain AG876)), sequence (Q1HVG2 whole entry, looked up): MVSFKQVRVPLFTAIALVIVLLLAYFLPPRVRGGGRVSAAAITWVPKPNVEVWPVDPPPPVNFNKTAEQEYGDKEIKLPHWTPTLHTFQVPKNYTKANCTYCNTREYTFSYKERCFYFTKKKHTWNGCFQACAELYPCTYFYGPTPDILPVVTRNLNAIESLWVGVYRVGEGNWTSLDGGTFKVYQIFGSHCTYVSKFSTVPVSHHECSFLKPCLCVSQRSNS
row,SMILES,inhibition
1,CCOc1cccc(=O)c2c(C)n(CC3CCCO3)c(C)c12 (configuration not stated),14.8% (inactive)
2,CCN1CC=C2C(C#N)=C(N)C(C#N)(C#N)[C@H](c3ccoc3)[C@H]2C1,56.6% (active)
3,COc1ccc(NC(=O)Nc2ccc3nsnc3c2)cc1,-9.53% (inactive)
4,C/C=C\C=C\C(=O)N1CC2(CC(c3cccc(NC(=O)/C(C)=C\C)c3)=NO2)C[C@H]1C(N)=O (some centres not stated),-17.9% (inactive)
5,Cn1c(=O)n(C)c2cc(/C=N/NC(=O)c3cccc(Br)c3)ccc21,-5.32% (inactive)
6,COc1cc(N2C(=O)CC3(CCCC3)CC2=O)cc(OC)c1OC,-4.54% (inactive)
7,O=C(N/N=C/c1ccc(Cl)cc1)c1nc2ccc([N+](=O)[O-])cc2c(=O)[nH]1,78.6% (active)
8,C=CCn1c(CSc2nc3ccccc3s2)nnc1SCC(=O)NCc1ccco1,50.6% (active)
9,Cc1ccc(NC(=S)Nc2ncccc2C)c(C)c1,-9.14% (inactive)
10,Cc1ccc(-c2cnc(NC(=O)CCC(=O)N(C)Cc3ccccc3)n2C)cc1,4.29% (inactive)
11,Cc1c(-c2cccc(Cl)c2)nc2ccccc2c1C(=O)OCC(=O)N(C)C1CCS(=O)(=O)C1 (configuration not stated),27.8% (inactive)
12,CCN(CC)c1ccc2cc(C(=O)O)c(=O)oc2c1,-20.2% (inactive)
13,O=C(COC(=O)CNS(=O)(=O)c1ccccc1)NC12CC3CC(CC(C3)C1)C2,-4.36% (inactive)
14,CCO[C@H]1OC(C(=O)N2CCOCC2)=C[C@@H](c2ccc3c(c2)OCO3)[C@@H]1CCCO,-9.61% (inactive)
15,O=C(Cc1cccs1)Nc1nnc(C2CC2)s1,-0.17% (inactive)
16,Clc1cccc(CN2COc3c(cc(Cl)c4cccnc34)C2)c1,1.66% (inactive)
17,COc1cc(C(F)(F)F)nc2c(Br)c(C(C)(C)C)nn12,-5.73% (inactive)
18,COC(=O)CCCC1=CC2=CC(=O)C(C)(OC(=O)c3cccs3)C(=O)C2=CN1c1cccc(C#N)c1 (configuration not stated),78% (active)
19,CCOc1cc(/C=C(\C#N)c2nc(-c3cccs3)c(NC(C)=O)s2)ccc1O,93.2% (active)
20,Cc1cc(F)ccc1S(=O)(=O)Nc1ncnc2scc(-c3ccc(F)cc3)c12,9.65% (inactive)
21,CCN(c1ccc(NC(=O)COC(=O)CCc2nc3ccccc3n2-c2ccccc2)cc1)C(C)C,-13% (inactive)
22,O=c1[nH]c2c(c(=O)n1Cc1ccccc1)CCC2,-9.97% (inactive)
23,O=S(=O)(Cc1cc(Sc2ccccc2)nc(-c2ccccc2)n1)c1ccccc1,3.74% (inactive)

row,SMILES,inhibition
1,CSCC[C@H](NC(=O)NC1CCCC1)C(=O)O,-16.3% (inactive)
2,Cc1oc2c(c1C(=O)N1CCOCC1)C(=O)c1ccccc1C2=O,-10.1% (inactive)
3,Cc1cccc(N=Nc2c(C)[nH]n(-c3ccccc3)c2=O)c1,4.36% (inactive)
4,O=C(Nc1nnc(Cc2ccccc2)s1)c1cnccn1,58.2% (active)
5,CCO[C@H]1OC(C(=O)N2CCCCCCC2)=C[C@@H](c2ccc(C(F)(F)F)cc2)[C@@H]1CCCO,116% (active)
6,Cc1c(C(=O)N2CCCc3ccccc32)sc2nc(-c3ccccc3)cn12,-4.31% (inactive)
7,CC1CCCN(S(=O)(=O)c2ccc(N(C(=O)c3cnccn3)C(C(=O)NC3CCCCC3)c3cccs3)cc2)C1 (configuration not stated),-17.8% (inactive)
8,Cc1cccc2cc3c(N)c(C(=O)N4CCCc5ccccc54)sc3nc12,88.5% (active)
9,c1ccc(-c2oc3ncnc(N4CCOCC4)c3c2-c2ccccc2)cc1,0.89% (inactive)
10,CCN(CC)c1ccc2oc(=O)c(C)nc2c1,51.1% (active)
11,CC(C)OC(=O)CN1C(=O)C(=O)c2ccccc21,-5.73% (inactive)
12,COc1ccc(-c2ccc(CNCCCN3CCOCC3)o2)cc1Cl,-7.89% (inactive)
13,Cc1nc2ccccc2cc1C(=O)N/N=C/c1ccc([N+](=O)[O-])cc1,-3.69% (inactive)
14,O=C(/C=C/Nc1ccc(S(=O)(=O)Nc2cnc3ccccc3n2)cc1)c1cccnc1,0.92% (inactive)
15,COC(=O)CCSc1cc([N+](=O)[O-])cc2c1c(C1OCCS1)nn2-c1ccccc1 (configuration not stated),24.1% (inactive)
16,Cc1c(C(=O)Nc2cccc(Cl)c2)cn2c(nc3ccccc32)c1C#N,-23.4% (inactive)
17,Cc1no[n+]([O-])c1COc1ccccc1/C=C1\NC(=S)NC1=O,-22.4% (inactive)
18,Cc1ccc(C(=O)NNc2ncnc3ccccc23)cc1,-1.4% (inactive)
19,O=C(Nc1nnc(Cc2ccc(Cl)cc2)s1)c1cccnc1,-5.07% (inactive)
20,COc1ccccc1NC(=O)CCSc1nnc(-c2ccc(O)cc2)o1,16.2% (inactive)
21,CNc1nc2c(C)cccn2c(=O)c1C=Nc1ccc(OC)cc1,-10.2% (inactive)
22,COC(=O)c1sc(=S)n(-c2ccccc2)c1N,-22.9% (inactive)
23,CSc1cc(C)[nH]c(=O)n1,6.61% (inactive)

row,SMILES,inhibition
1,CC(=O)NC(NC(=S)Nc1c(C)n(C)n(-c2ccccc2)c1=O)C(Cl)(Cl)Cl (configuration not stated),-9.48% (inactive)
2,O=C(NCCN1C(=O)S/C(=C\c2cccnc2)C1=O)c1ccc(S(=O)(=O)N2CCCC2)cc1,-22.6% (inactive)
3,CC(=O)Nc1cccc(Oc2cc(C#N)c(C#N)cc2N2CCOCC2)c1,-5.04% (inactive)
4,CCCCN1C(=O)CC(N2CCOCC2)C1=O (configuration not stated),-40.1% (inactive)
5,COc1ccc(Cc2nnc(NC(=O)Cc3cccs3)s2)cc1,73.9% (active)
6,Cc1cccc(OCCNC(=S)NC(=O)c2cccnc2)c1,-11% (inactive)
7,CCN(CC)S(=O)(=O)c1ccc(Cl)c(C(=O)NC(C)C(c2cccs2)N2CCCC2)c1 (configuration not stated),-7.74% (inactive)
8,O=C(COC(=O)/C=C/c1ccc(S(=O)(=O)N2CCCCCC2)cc1)NCc1ccccc1Cl,-7.1% (inactive)
9,COCCNC(=O)Nc1ccc2nc(-c3ccco3)c(-c3ccco3)nc2c1,52.7% (active)
10,CCO[C@@H]1OC(C(=O)N2CCOCC2)=C[C@H](C)[C@H]1CCCO,-7.59% (inactive)
11,Cc1ccc(S(=O)(=O)Nc2nc3ccccc3nc2N2CCc3ccccc3C2)cc1,8.67% (inactive)
12,Nc1[nH]c(=S)nc2nc(-c3ccccc3)c(-c3ccccc3)nc12,-1.95% (inactive)
13,CCOC(=O)CC1C(=O)NCCN1c1nc2c(C)cccn2c(=O)c1/C=C1\SC(=S)N(C(C)CC)C1=O (configuration not stated),-14.8% (inactive)
14,Cc1ccc(C)c(SCc2nc3sc(C(=O)O)c(C)c3c(=O)[nH]2)c1,-9.06% (inactive)
15,COc1ccc(OCC(=O)NN2Cc3ccccc3C2=N)cc1,-18.4% (inactive)
16,COc1cc(/C=N\Nc2nc(-c3cccs3)c(NC(C)=O)s2)ccc1O,-5.81% (inactive)
17,CN(C)c1ccc(NC(=S)N(CCc2ccccc2)C2CC(=O)N(c3c(Cl)cccc3Cl)C2=O)cc1 (configuration not stated),-7.96% (inactive)
18,COc1ccc(N2C(=O)c3cccc4cccc(c34)C2=O)nn1,15.4% (inactive)
19,CN(C)c1ccc(Nc2c3c4c(cccc4n(C)c2=O)C(=O)c2ccccc2-3)cc1,51.7% (active)
20,CCOC(=O)c1cc2n(c1N)-c1ccccc1C2=O,157% (active)
21,COc1ccccc1OCC(=O)OCn1c(SC)nnc(C)c1=O,-6.57% (inactive)
22,O=C(Nc1ccc2sc3ccccc3c(=O)c2c1)c1ccccc1Cl,-5.22% (inactive)
23,COc1ccc(-c2nc(CS(=O)CC(=O)NCc3ccccn3)c(C)o2)cc1 (configuration not stated),117% (active)

row,SMILES,inhibition
1,COC(=O)Cn1nc(-c2ccccc2)c2cc(Cl)ccc21,-7.25% (inactive)
2,COC(=O)CCCC1=CC2=CC(=O)C(C)(OC(=O)c3cccs3)C(=O)C2=CN1CC1CC1 (configuration not stated),0.53% (inactive)
3,CCOC(=O)c1sc(NC(=O)CSc2nc(C)cc(C(F)(F)F)n2)c(C#N)c1C,-17.3% (inactive)
4,COC(=O)CCCC1=CC2=CC(=O)C(C)(OC(=O)c3cccs3)C(=O)C2=CN1CC(C)C (configuration not stated),2.99% (inactive)
5,CSc1ccccc1NC(=O)CN(C)CC(=O)Nc1cccc(Br)c1,-0.02% (inactive)
6,FC(F)(F)Oc1ccc(-c2cn3cccnc3n2)cc1,-6.62% (inactive)
7,N#C/C(=C\c1ccccc1C(F)(F)F)C(=O)Nc1ccccc1F,-19.9% (inactive)
8,Cc1cc2nc3c(=O)n(Cc4ccccc4)c(=O)[nH]c3nc2cc1N,135% (active)
9,COc1ccc(NC(=O)Cn2c(=O)n(Cc3ccco3)c(=O)c3ccccc32)cc1,-3.89% (inactive)
10,Cc1cccc(N)c1SC1CCCCC1O (configuration not stated),-8.15% (inactive)
11,O=C(/C=C/c1cn(-c2ccccc2)nc1-c1ccc2c(c1)OCCO2)NCCCN1CCOCC1,-12.9% (inactive)
12,Cc1cccc(NC(=S)NC23CN4CN(CN(C4)C2)C3)c1,-1.99% (inactive)
13,COc1ccc(/C(C)=N/NC(=O)CCC(=O)Nc2ccc(Cl)cc2Cl)c(OC)c1,-0.68% (inactive)
14,CC(=O)NNC1=Nc2ccccc2N(C)C(C)C1 (configuration not stated),-1.65% (inactive)
15,CCOc1ccc(/C=C(/NC(=O)c2ccccc2)C(=O)NCCC(=O)O)cc1,8.99% (inactive)
16,Cc1cc(N2CCN(S(=O)(=O)c3ccc(C)c(C)c3)CC2)c2ccccc2n1,12.3% (inactive)
17,COc1cccc(N(CC(=O)NCCSc2ccccn2)S(C)(=O)=O)c1,-23.3% (inactive)
18,COc1ccc2nc(N3CCCC(O)C3)c(C#N)cc2c1 (configuration not stated),46.9% (inactive)
19,N#C/C(=C(/O)Cc1cccc2ccccc12)c1nc2ccccc2s1,4% (inactive)
20,Cn1cc(CN2CCCC(CO)C2)c(-c2ccc(Oc3ccccc3)cc2)n1 (configuration not stated),-12.6% (inactive)
21,Cc1c(NC(=S)NCc2ccc(F)cc2)cccc1[N+](=O)[O-],-0.91% (inactive)
22,COC(=O)CSc1nccc(-c2cccs2)n1,-13.3% (inactive)
23,Cn1cnc([N+](=O)[O-])c1Sc1ccccc1,-26% (inactive)
